PLK1 PBD inh – inhibitors of human PLK1 polo-box domain binding; P53350; Plk1 PBD binding of FITC phosphopeptide, fluorescence polarization; Potency, µM, inactives show max response, negative = inhibition, usual class: inhibitors; AID 720504; hit rate 2.8% among 360,000; also: potency is read from the fitted curve at half-maximal effect; series mostly up to about 57 µM; nearly all actives have a fitted effect of over 65% in size
Target sequence (P53350 whole entry, looked up, the tested form may be a part): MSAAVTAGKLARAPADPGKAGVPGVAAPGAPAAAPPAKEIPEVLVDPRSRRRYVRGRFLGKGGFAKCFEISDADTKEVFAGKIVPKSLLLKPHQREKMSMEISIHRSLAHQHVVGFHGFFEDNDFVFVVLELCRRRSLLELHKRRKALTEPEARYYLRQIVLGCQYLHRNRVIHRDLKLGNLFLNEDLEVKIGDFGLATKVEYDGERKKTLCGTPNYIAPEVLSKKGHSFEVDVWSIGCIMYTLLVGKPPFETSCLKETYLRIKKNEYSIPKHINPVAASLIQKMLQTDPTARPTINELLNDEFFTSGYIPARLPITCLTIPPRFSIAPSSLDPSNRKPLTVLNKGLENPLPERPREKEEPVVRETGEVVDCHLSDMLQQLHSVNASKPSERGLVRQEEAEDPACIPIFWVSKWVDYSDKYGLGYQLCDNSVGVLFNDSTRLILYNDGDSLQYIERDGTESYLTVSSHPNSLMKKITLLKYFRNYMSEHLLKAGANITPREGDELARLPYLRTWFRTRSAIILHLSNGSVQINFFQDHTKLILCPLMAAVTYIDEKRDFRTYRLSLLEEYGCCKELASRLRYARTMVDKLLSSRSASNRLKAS
GCN5L2 inh – blocks human GCN5L2 histone acetyltransferase; hit rate 0.21% among 390,000; Potency, µM (top dose mostly 58.9 µM), for the others: top-dose activity change, negative = inhibition, actives largely listed as inhibitors; GCN5L2 HAT assay, ThioGlo1 CoA-SH fluorescence; Q92830; also: potency is read from the fitted curve at half-maximal effect
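Free CoA generated was detected with ThioGlo1 (50uM) fluorescence at Ex340nm/Em540nm, read immediately and after 20 min at room temperature. Enzyme, 20 nM in HEPES pH 7.5 buffer, saw compounds 15 min before adding 75uM H3(1-25) peptide and 70uM acetyl-CoA.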
PI4K2A inh – inhibitors of human PI4K2A; purified PI4K2A, ADP-Glo luminescence, 1 h; stronger effect = lower value; Q9BTU6; hit rate 0.13% among 420,000; AID 1346378; activity change, negative = inhibition, % at 76.9 µM; in the data active = activity change below about -50%; inconclusive = mostly about -30% to -49%;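 also: -100% = wells without enzyme as full effect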
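In this quantitative HTS, ADP production by PI4K2A was quantified luminescently after 1 h at ambient temperature; 100 microM adenosine served as plate-quality control.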
VDR inhibitor – inhibitors of human vitamin D receptor; P11473; VDR-SRC2-3 peptide fluorescence polarization, 2 h; Potency, µM, for inactives: max response, negative = inhibition, most hits filed as inhibitors; hit rate 0.93% among 400,000; AID 504847; also: potency is read from the fitted curve at half-maximal effect
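The screen uses fluorescence polarization to detect compounds that interfere with recruitment of the SRC2-3 coactivator peptide to VDR; plates are read after 2 h at room temperature.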
GLS inhibitor – inhibitors of human glutaminase (GLS). GLS enzymatic activity, qHTS titration. Potency, µM (highest dose often 45.5 µM), without a hit: at the highest dose activity change, negative = inhibition, usual class: inhibitors. AID 624170. hit rate 0.21% among 410,000; also: potency is read from the fitted curve at half-maximal effect
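hKGA; 45 mM KH2PO4 pH 8.2 + 0.02% Tween-20; cpd via pin tool; 1 mM Gln soln; GluOx/HRP/Amplex Red; RT 30 min; fluor. t0 & final.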
Starred values were filed as active, the others as inactive; i = inactive; ? = inconclusive; . = no result shown. Shown are actives, neighbours in structure and some others; about 3.1% of the full set was active somewhere. Unless noted, calls follow the shape of the dose curve; as a rule, active = well fitted curve in the direction sought with a large enough effect; inconclusive = small, poorly fitted or top-dose-only effect, or another doubt; inactive = no such curve, though single readings can be large; an effect the other way counts as inactive or inconclusive. Unless noted, % is scaled to controls: 0 for no effect and ±100 for the full control effect.

SMILES | PLK1 PBD inh | GCN5L2 inh | PI4K2A inh | VDR inhibitor | GLS inhibitor
Cc1ccc(NC(=O)C2CCN(c3nnc(-n4cccc4)s3)CC2)cc1C | . | . | 0.2 | . | .
Cc1ccc(C)c(NC(=S)c2ccccn2)c1 | 23.8µM* | 1.6% | 0.1 | -14.0% | 11.1%
O=c1cc(-c2ccccc2Cl)oc2c(NS(=O)(=O)c3cc(Cl)cc(Cl)c3O)ccc(O)c12 | 15µM* | 31.6µM* | -1.3 | 31.6µM* | -1.4%
CCOc1ccc2nc(NC(=S)NCc3ccccc3)sc2c1 | 26.7µM* | -5.3% | 3.8 | ? | -2.3%
C=CCN(C)C(C#Cc1ccccc1)c1ccccc1C(F)(F)F (centres undefined) | . | . | 5.4 | . | .
COc1ccc(CN2C(C(=O)NC3CCCC3)CSCCS2(=O)=O)cc1 (centres undefined) | . | . | -0.8 | . | .
COc1ccc(C(=O)n2nc(-c3ccco3)nc2NCc2cccs2)cc1OC | . | -24.6% | 14.4 | -5.7% | 0.5%
CC(C)[C@H](NC(=O)C1CC(=O)N(c2ccc(F)cc2)C1)C(=O)N1CCCCC1 (some centres undefined) | 3.36µM* | 0.2% | -4.2 | ? | ?
C=CCN1C(=O)[C@H](CC(=O)N2CCN(C(=O)c3ccco3)CC2)[C@@]2(C(=O)OCC)CCCC=C12 | . | . | -7.8 | . | .
O=C1c2ccccc2C(=O)N1CCc1ccccc1 | 26.7µM* | . | 2.2 | -22.2% | -14.5%
Cc1ccc(S(=O)(=O)c2ccc(C)cc2)cc1 | -2.4% | -6.2% | 5.3 | 3.6% | -5.9%
O=C(Nc1ccc(Cl)cc1)N1CCN(c2ccccc2)CC1 | 26.7µM* | -4.6% | 0.6 | -8.7% | 30.4%
Cc1nn(CC(=O)OCC(=O)Nc2c(C(C)C)cccc2C(C)C)c(C)c1[N+](=O)[O-] | 29.9µM* | 0.7% | 0.8 | -2.8% | -8.1%
O=C(O)C1Nc2c(O)cc(Cl)c([N+](=O)[O-])c2C2C=CCC12 (centres undefined) | 2.99µM* | 3.16µM* | ? | -20.5% | 3.16µM*
Cc1cccc(NC(=O)c2c(NC(=O)c3ccccc3)sc3c2CCCC3)c1 | . | ? | -5.3 | 79.4µM* | -0.2%
CC(=O)O[C@@H]1CC2C3CCc4cc(OC(=O)c5ccccc5)ccc4C3CCC2(C)[C@H]1OC(C)=O (some centres undefined) | . | . | 3.5 | . | .
CC1CC(C)CN(CCCNC(=O)c2ccc3c(c2)NC(=O)CS3)C1 (centres undefined) | 29.9µM* | -2.5% | 8.7 | -1.7% | 0.2%
COc1ccc(Cl)cc1C(=O)Nc1ccc(Br)c(C)n1 | 23.8µM* | 1.6% | -2.9 | -15.3% | 0.0%
N=c1c2c(ccn1CCCCc1ccccc1)Oc1ccc3ccccc3c1C2c1ccccc1 (centres undefined) | . | . | -10.7 | . | .
Cc1ccc(C(=O)Nc2nc(=O)n(C(=O)CC(C)C)s2)cc1 | -19.4% | -0.2% | -7.3 | ? | -4.1%
N#CC1=C(N)OC2=C(C(=O)CC(c3ccccc3)C2)C1c1ccc2c(c1)OCO2 (centres undefined) | 4.6% | -10.9% | 2.3 | ? | 0.0%
CC(=O)N1CCc2cc(S(=O)(=O)NC3CCN(C(=O)OCc4ccccc4)CC3)ccc21 | . | . | -3.9 | . | .
O=P(O)(O)OC(Cn1cncn1)(Cn1cncn1)c1ccc(F)cc1F | . | . | . | . | -3.4%
O=[N+]([O-])c1ccccc1SNc1ccccc1 | -9.3% | . | 4.6 | . | 3.6%
O=C(NCc1ccc(Cl)cc1)c1csc(-c2cccnc2)n1 | 29.9µM* | 34.4% | -7.1 | -26.1% | 11.8%
SMILES | PLK1 PBD inh | GCN5L2 inh | PI4K2A inh | VDR inhibitor | GLS inhibitor
Cc1ccccc1OCC(O)Cn1c(NCc2ccco2)nc2c1c(=O)[nH]c(=O)n2C (centres undefined) | -5.8% | -7.0% | -3.8 | 9.7% | 5.2%
CN(C)C(=O)c1ccc(-c2nc(Nc3ccccc3)c3ccccc3n2)cc1 | . | ? | . | 39.8µM* | .
CCOC(=O)n1c(=O)n(Cc2cccc(C)c2)c2ccccc21 | 11.9µM* | -6.3% | -0.5 | ? | -19.7%
COc1ccc(CC(=O)NCc2ccc3c(c2)OCO3)cc1 | 23.8µM* | -1.9% | -7.5 | 4.7% | 4.7%
COc1ccc(CN2C(=O)[C@]3(NCCc4c3[nH]c3ccc(OC)cc43)c3cc(F)ccc32)cc1 | . | . | 4.3 | . | .
COc1ccc(C2(CNC(=O)c3cccc([N+](=O)[O-])c3)CCOCC2)cc1OC | 15µM* | 40.4% | -1.5 | ? | -25.9%

Assay outcomes as filed in PubChem BioAssay.
